How the values were obtained:
Assay in all cases: PBM binding z-score (relative to random genomic background probes); higher = stronger binding; sequences stand for … in GC…GCGATTGACAGCGTAGAATGAAGG
[1] = system: FXR:RXRa (NR concentration 270 nM, RXRa partner concentration 90 nM)
Method in brief: (§1)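 Regression normalization was applied to scanned fluorescence from custom Agilent 4×180K protein-binding microarrays. Before scanning, arrays were incubated 1 h with ligand-free nuclear receptor dimers, and binding was detected with antibodies against each partner (one per run). Binding z-scores use the random background probes as reference.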

[2] = system: LXRa:RXRa (NR concentration 270 nM, RXRa partner concentration 90 nM)
Method in brief: as §1

[3] = system: LXRa homodimer (NR concentration 270 nM)
Method in brief: as §1

[4] = system: LXRb:RXRa (NR concentration 270 nM, RXRa partner concentration 90 nM)
Method in brief: as §1

[5] = system: LXRb homodimer (NR concentration 270 nM)
Method in brief: as §1

[6] = system: PPARa:RXRa (NR concentration 270 nM, RXRa partner concentration 90 nM)
Method in brief: as §1

[7] = system: PPARg:RXRa (NR concentration 180 nM, RXRa partner concentration 90 nM)
Method in brief: as §1

[8] = system: PPARg:RXRa 270nM:90nM, anti-RXR (NR concentration 270 nM, RXRa partner concentration 90 nM)
Method in brief: as §1

[9] = system: PPARg:RXRa 30nM:10nM, anti-RXR (NR concentration 30 nM, RXRa partner concentration 10 nM)
Method in brief: as §1

[10] = system: PPARg:RXRa 90nM:30nM, anti-RXR (NR concentration 90 nM, RXRa partner concentration 30 nM)
Method in brief: as §1

[11] = system: PPARg:RXRa DBDmut IVT, anti-RXR (DBD mutation: RXRa K156A/R161A, NR concentration 270 nM, RXRa partner concentration 90 nM)
Method in brief: as §1

[12] = system: PPARg:RXRa IVT, anti-PPARg (NR concentration 270 nM, RXRa partner concentration 90 nM)
Method in brief: as §1

[13] = system: PPARg DBDmut:RXRa IVT, anti-PPARg (DBD mutation: PPARg1 K132A/R137A, NR concentration 270 nM, RXRa partner concentration 90 nM)
Method in brief: as §1

[14] = system: PPARg DBDmut IVT, anti-PPARg (DBD mutation: PPARg1 K132A/R137A, NR concentration 270 nM)
Method in brief: as §1

[15] = system: PPARg homodimer (NR concentration 180 nM)
Method in brief: as §1

[16] = system: PXR:RXRa (NR concentration 270 nM, RXRa partner concentration 90 nM)
Method in brief: as §1

[17] = system: PXR homodimer (NR concentration 270 nM)
Method in brief: as §1

[18] = system: RARa:RXR (NR concentration 270 nM, RXRa partner concentration 90 nM)
Method in brief: as §1

[19] = system: RARa homodimer (NR concentration 270 nM)
Method in brief: as §1

[20] = system: RARb:RXRa (NR concentration 270 nM, RXRa partner concentration 90 nM)
Method in brief: as §1

Row | Sequence | PBM binding z-score [1] | PBM binding z-score [2] | PBM binding z-score [3] | PBM binding z-score [4] | PBM binding z-score [5] | PBM binding z-score [6] | PBM binding z-score [7] | PBM binding z-score [8] | PBM binding z-score [9] | PBM binding z-score [10] | PBM binding z-score [11] | PBM binding z-score [12] | PBM binding z-score [13] | PBM binding z-score [14] | PBM binding z-score [15] | PBM binding z-score [16] | PBM binding z-score [17] | PBM binding z-score [18] | PBM binding z-score [19] | PBM binding z-score [20]
1 | TCTTGTAGATCAGCAGGTTAATAAAGCTGGCCAA | 0.186 | 0.321 | -0.0562 | 0.223 | -0.339 | 0.462 | -0.26 | 1.38 | 2.55 | 1.7 | 1.69 | 0.368 | 0.134 | 0.645 | -0.332 | 0.185 | -0.721 | 0.556 | 0.0648 | 0.000915
2 | GCTTGTAGATCAAGGTTAAGTAAGACTAAGCTAA | 0.31 | 0.866 | -0.213 | 0.847 | -0.28 | 1.8 | 1.15 | 2.27 | 0.377 | 1.78 | 1.5 | 1.73 | -0.282 | 0.512 | -0.0519 | 0.746 | -0.237 | 0.964 | -0.148 | 0.875
3 | CGTCAAAGTTCAACAAAGGTAACGTAAAGCACGC | 7.15 | 6.13 | 3.38 | 3.9 | 1.98 | 4.83 | 5.08 | 5.42 | 2.27 | 4.23 | 0.464 | 2.37 | 1.21 | 0.778 | 3.04 | 5.18 | 3.03 | 4.08 | 1.53 | 5.32
4 | CCTAGTTGGTCATGGTCACACACGCTATAGGTAC | -0.0474 | 0.0849 | 0.431 | 0.71 | 0.175 | 0.348 | 1.04 | 0.761 | 0.167 | 0.467 | 1.53 | 1.72 | 0.378 | 0.935 | 0.845 | 0.223 | 0.732 | 0.207 | 1.39 | 1.46
5 | CCTAGCAAGCCAATCTGGGTCACTCAAGGCTTGA | 0.309 | 0.44 | -0.472 | 0.641 | -0.582 | 3.06 | 1.85 | 1.79 | -0.259 | 0.994 | 3.85 | 4.86 | -0.252 | -0.0798 | 0.973 | 0.841 | -0.371 | 1.69 | -0.371 | 0.92
6 | CATACAGGGTCACCTAGGCCAGAGTAGGGACGGC | 6.41 | 4.26 | 0.036 | 3.35 | 0.688 | 5.64 | 6.1 | 5.1 | 2.1 | 3.77 | 1.55 | 4.32 | 1.86 | 1.64 | 1.65 | 3.56 | 0.395 | 4.49 | 0.259 | 4.41
7 | TAGCCTAGGTCAGATCGGACCAGTATACGCTATA | 1.36 | 1.26 | -0.219 | 1.03 | -0.138 | 1.99 | 0.959 | 0.981 | -0.106 | 0.213 | 0.812 | 1.36 | 0.21 | 0.399 | 0.0652 | 0.377 | -0.37 | 1.48 | -0.814 | 2.85
8 | CGTCAAAGTTCAAGGTAACGTAACAGAAAGCAGC | 6.65 | 5.73 | 2.59 | 3.46 | 1.01 | 4.81 | 4.45 | 5.18 | 2.02 | 3.97 | 0.893 | 2.47 | 1.4 | 0.701 | 2.19 | 4.2 | 2.44 | 3.28 | 1.04 | 5.17
9 | ATCTCTAGGTGAGACTCAGTTCAGTGAAGAACGC | 0.247 | 0.206 | 0.00794 | 0.271 | 0.0417 | 0.953 | 0.798 | 0.846 | 0.146 | 0.412 | 4.55 | 3.85 | 0.96 | -0.0812 | -0.0769 | 1.31 | 0.653 | 0.361 | 0.0758 | 0.707
10 | TTACCAAGGTGAGCTGACGTCGTTGATCCAACTC | -0.0042 | -0.397 | -0.855 | -0.446 | -0.946 | 0.149 | 0.0549 | 0.41 | -0.0176 | -0.026 | 0.771 | 1.43 | -0.733 | -0.641 | -0.886 | -0.363 | -0.913 | -0.1 | -1.03 | 0.866
11 | GCTGCTAGGTCAAGTGATGGTCAGCTAAAGCTCG | 4.09 | 3.01 | 0.152 | 1.9 | -0.0819 | 3.57 | 2.46 | 3.13 | 0.591 | 2.12 | 4.64 | 4.05 | 0.0181 | -0.582 | 1.55 | 1.43 | -0.69 | 2.5 | -0.171 | 4.11
12 | GCTGCTAGGTCAGGTTGGTCAGATAACGGGTACG | 1.44 | 0.895 | -0.305 | 0.708 | 0.0296 | 1.5 | 1.03 | 1.12 | -0.213 | 0.38 | 2.83 | 2.3 | -0.406 | -0.502 | 0.742 | 0.425 | -0.0616 | 0.792 | 0.212 | 3.22
13 | CGTCAAAGTTCAACTAGGGTAACGTAAAGCACGC | 7.53 | 6.47 | 4.77 | 4.43 | 2.39 | 5.32 | 5.78 | 5.97 | 2.98 | 5.07 | 1.68 | 3.83 | 0.643 | 0.081 | 3.72 | 5.46 | 6.56 | 4.56 | 1.44 | 5.37
14 | ATCACTAGGTAACCAAGTTCAGTGAATGCCGAAC | 0.163 | 0.618 | 0.625 | 0.415 | -0.134 | 1.42 | 1.82 | 1.3 | 0.47 | 0.739 | 4.99 | 4.16 | 1.62 | 0.399 | 0.811 | 2.06 | 1.73 | 0.23 | 0.365 | 1.01
15 | ATATCAAGGTGATCGTGAGGTCGTTGATACTAAC | 1.97 | 1.33 | 0.367 | 1.31 | 0.595 | 1.82 | 0.923 | 0.763 | 0.0904 | 0.846 | 1.67 | 2.27 | 1.01 | 1.33 | 0.347 | 3.24 | 1.18 | 2.03 | 0.406 | 1.69

From the supplement of paper PMC6555819
